Laboratory results: PubChem BioAssay AID588405 (Sanford-Burnham Center for Chemical Genomics, 2011)
Among all 360,000 compounds or so, about 6,200 (1.7%) were called active.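 Rule for the calls: active = inhibition of at least 50% at 20 µM; inactive = the rest.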 What follows is part of a selection rich in actives, with near analogues and random picks from the rest.

Assay: Peg3 promoter-driven luciferase inhibitors, primary screen, cell-based, HeLa, luciferase luminescence (AID 588405)
Details: HeLa PEG-Prom luciferase reporter, overnight, at 20 µM, hits give high values

Row | SMILES | inhibition
1 | CCN(CC)CCNC(=O)Cn1cnc2sc(C)c(S(=O)(=O)N3CCOCC3)c2c1=O | -0.66% (inactive)
2 | Cc1occc1C(=O)N/N=C/c1ccc(-c2cccc([N+](=O)[O-])c2)o1 | -11.9% (inactive)
3 | CCCCN(C=O)c1c(CC)nc2c(OCc3ccccc3C(=O)OC)cccn12 | 13.7% (inactive)
4 | Clc1cccc(Cc2c(-c3cccc(Cl)c3)nc3ccc(Cl)cn23)c1 | -112% (inactive)
5 | CCCN1CCn2c3c(c4cc(Br)ccc42)CCCC31 (stereo not given) | -52.1% (inactive)
6 | COc1ccc(-c2nnc(SC(C)C(=O)NC3CC3)o2)cc1 (stereo not given) | -27.6% (inactive)
7 | CCN1CCN(c2nc(Nc3cc(OC)ccc3OC)nc(Nc3cc(OC)ccc3OC)n2)CC1 | 52.3% (active)
8 | CN(C)CCNC(=O)c1ccc(Cl)c2cc3ccccc3nc12 | 102% (active)
9 | O=c1cc(CN2CCCCCCC2)c2c(ccc3ccccc32)o1 | 9.42% (inactive)
10 | NS(=O)(=O)c1ccc(CNC(=O)c2cccc(S(=O)(=O)N3CCc4ccccc43)c2)cc1 | 23.1% (inactive)
11 | O=C1Nc2cc(C(=O)N3CCC(N4CCCCC4)CC3)ccc2S/C1=C\c1ccccc1 | 90.7% (active)
12 | COc1cc(NS(=O)(=O)c2ccc3ccccc3c2)c2ncccc2c1 | 54.5% (active)
13 | Clc1cccc(-c2nc(NCC3CCCO3)c3ccccc3n2)c1 (stereo not given) | 17.2% (inactive)
14 | COc1cc(NC(=O)c2[nH]cnc2C(N)=O)cc(C(=O)Nc2cccc(C(F)(F)F)c2)c1 | 101% (active)
15 | CCCn1c2ccccc2c2cnn(CC(=O)NCCCN3CCCCC3CC)c(=O)c21 (stereo not given) | 17.1% (inactive)
16 | COc1ccc(CCNC(=O)CN(c2ccccc2)S(C)(=O)=O)cc1OC | 18.5% (inactive)
17 | Cc1cc2nc(-c3ccco3)c(Cc3cccc(F)c3)n2c(C)c1Br | -26.2% (inactive)
18 | CCOc1ccc(-n2c(SCC(=O)NC3CCS(=O)(=O)C3)nnc2-c2cccnc2)cc1 (stereo not given) | -3.16% (inactive)
19 | S=C(c1ccc(-c2ccccc2)o1)N1CCCCC1 | -230% (inactive)
20 | Oc1ccc2ccccc2c1N=Nc1nccs1 | 97.5% (active)
21 | COc1cc(/C=C2/C(=O)ON=C2C)ccc1OCc1ccccc1F | 66.5% (active)
22 | O=C(NCc1ccc(F)cc1)c1cc(C2CCCCN2C(=O)C2CCCCC2)on1 (stereo not given) | 2.91% (inactive)
23 | O=C(COC(=O)CNC(=O)c1ccco1)Nc1ccc(F)cc1 | 8.45% (inactive)
24 | CC(=O)OC[C@@H]1CN(Cc2ccccc2)C[C@H](n2cnc3c(NCc4ccco4)ncnc32)O1 | 4.43% (inactive)
25 | CC1(C(=O)NS(=O)(=O)c2cccc(OC(F)F)c2)CCN1C(=O)C1CC1 (stereo not given) | -2.21% (inactive)
26 | NC(=O)C1CCN(C(=O)c2cc(S(=O)(=O)N3CCN(c4ccccc4)CC3)ccc2Cl)CC1 | 56.8% (active)
27 | Cc1c(-c2ccccc2)n[nH]c1C(=O)N=Nc1c(O)[nH]c2ccccc12 | -126% (inactive)
28 | COCCNc1nc(NCc2ccc(NC(C)=O)cc2)c2sccc2n1 | 20.4% (inactive)

Row | SMILES | inhibition
29 | COc1cccc(-n2c(=S)[nH]c3c(oc4ccccc43)c2=O)c1 | -22.9% (inactive)
30 | Cc1nc(C(F)(F)F)ccc1C(=O)N1CCC1(C)C(=O)NS(=O)(=O)c1ccccc1Cl (stereo not given) | 7.45% (inactive)
31 | CC1(C(=O)Nc2ccc3c(c2)OCCO3)CCN1C(=O)Cc1cc(F)ccc1F (stereo not given) | 2.13% (inactive)
32 | CC1C(=O)N(Cc2ccccc2)c2ccccc2N1C(=O)c1ccccc1 (stereo not given) | 21.3% (inactive)
33 | Nc1ncnc2c1ncn2[C@@H]1O[C@H](C(=O)N2CCCN(Cc3ccccc3F)CC2)[C@@H](O)[C@H]1O | 3.41% (inactive)
34 | COc1ccc(C2=NN(C(=O)CCC(=O)O)C(c3cccs3)C2)cc1OC (stereo not given) | 9.5% (inactive)
35 | Cc1ccc(NC(=S)NC(NC(=O)Cc2cccc3ccccc23)C(Cl)(Cl)Cl)cc1 (stereo not given) | 105% (active)
36 | CC(=O)N1CCN(Cc2cc(=O)oc3cc(C)ccc23)CC1 | -2.53% (inactive)
37 | CCCc1cc(=O)[nH]c(SCC(=O)c2c(N)n(CC(C)C)c(=O)n(C)c2=O)n1 | 54.7% (active)
38 | Cc1ccc(CN2CCC(N3CCC(C(=O)NCC4CCCO4)CC3)CC2)o1 (stereo not given) | -0.4% (inactive)
39 | COc1ccc(-c2ccc(C(=O)NC(C)C)c3occc23)c(C)c1 | -11.5% (inactive)
40 | C/C(=N\Nc1nc(Nc2ccccc2)nc(N2CCOCC2)n1)c1cccs1 | 7.28% (inactive)
41 | NC(=O)c1ccc(NC(=O)COC(=O)C(Cc2ccccc2)NC(=O)c2ccccc2)cc1 (stereo not given) | -2.3% (inactive)
42 | COc1ccc(NC(=O)c2cc(=O)[nH]c3ccccc23)cc1S(=O)(=O)N1CCOCC1 | -0.23% (inactive)
43 | CCCNC(=O)c1cc(C2CCCCN2S(=O)(=O)c2cn(C)cn2)on1 (stereo not given) | -3.04% (inactive)
44 | O=c1c2cc(Br)ccc2nc(-c2cccc(Cl)c2)n1O | 31.2% (inactive)
45 | Cc1cc(NC(=O)COC(=O)/C=C/c2ccc(C)o2)no1 | 6.71% (inactive)
46 | CCOC(=O)C1(CCOc2ccccc2)CCN(Cc2ccc(C#CCCO)cc2)CC1 | 15.7% (inactive)
47 | CCN(CC(=O)NC1CCS(=O)(=O)C1)c1nc(-c2cccnc2)nc2ccccc12 (stereo not given) | -4.15% (inactive)
48 | COc1c(C)cc(C(O)c2ncc(-c3cccc(C(F)(F)F)c3)[nH]2)cc1C (stereo not given) | 36.8% (inactive)
49 | O=C1C=CC(=O)N1c1ccc(N2CCCCC2)cc1 | 108% (active)
50 | CC1(C(=O)NCc2cccc3ccccc23)CCN1Cc1ccc(-c2ccccc2)o1 (stereo not given) | 21.9% (inactive)
51 | CC(=O)Nc1cccc(-c2ccnc3c2CC(C)(C(=O)NCc2ccccc2)O3)c1 (stereo not given) | -22.6% (inactive)
52 | Cc1sc2ncn(CC(=O)NCCCC(=O)N(C)Cc3ccccc3)c(=O)c2c1C | 8.27% (inactive)
53 | CCn1cc(C(=O)NCC2COc3ccccc3O2)c2cc(OC)c(OC)cc2c1=O (stereo not given) | 8.43% (inactive)
54 | COc1ccc(/C=C/C(=O)c2c(O)cc(OC)cc2OC)cc1 | -132% (inactive)
55 | CC1=C(C(=O)N2CCOCC2)CC(CC(=O)NCc2cccs2)C(=O)N1CCCN1CCCC1=O (stereo not given) | 0.54% (inactive)
